Source: the supplement of paper PMC8728848
The sample as a whole holds a higher share of the strongest signals than the screen did.

Tests used:
Test in all cases: glycan array binding signal (z-score within array); higher = stronger binding
Conditions in all cases: glycan notation: IUPAC condensed, linker removed
[1] = target: Fuc(a1-2)Gal(b1-3)GalNAc(b1-3)Gal
How it was run: (§1)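 Glycan array data were curated from 3228 arrays in the Consortium for Functional Glycomics database and kept only where the protein sequence was available. Glycan names were converted to IUPAC-condensed notation, and columns mapping to the same glycan were averaged. The binding signal is a within-array Z-score, averaged across arrays of the same protein sequence at different concentrations or buffers and across linkers. Negative Z-scores can be read as non-binding.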

[2] = target: Fuc(a1-2)Gal(b1-3)[Fuc(a1-4)]GlcNAc
How it was run: as §1

[3] = target: Fuc(a1-2)Gal6S(b1-3)GlcNAc6S
How it was run: as §1

[4] = target: Fuc(a1-2)Gal6S(b1-4)Glc6S
How it was run: as §1

[5] = target: Fuc(a1-2)[Gal(a1-3)]Gal(b1-3)GlcNAc(b1-2)Man(a1-3)[Fuc(a1-2)[Gal(a1-3)]Gal(b1-3)GlcNAc(b1-2)Man(a1-6)]Man(b1-4)GlcNAc(b1-4)[Fuc(a1-6)]GlcNAc
How it was run: as §1

[6] = target: Fuc(a1-2)[Gal(a1-3)]Gal(b1-4)GlcNAc(b1-6)GalNAc
How it was run: as §1

[7] = target: Fuc(a1-2)[GalNAc(a1-3)]Gal(b1-4)GlcNAc(b1-6)GalNAc
How it was run: as §1

[8] = target: Fuc(a1-2)[GalNAc(b1-3)]Gal
How it was run: as §1

[9] = target: Fuc(a1-3)[Gal3S(b1-4)]GlcNAc
How it was run: as §1

[10] = target: Fuc(a1-3)[Gal3S(b1-4)]GlcNAc6S
How it was run: as §1

[11] = target: Fuc(a1-3)[GalNAc(b1-4)]GlcNAc
How it was run: as §1

[12] = target: Gal(a1-3)Fuc(a1-2)Gal(b1-4)GlcNAc(b1-3)[Gal(a1-3)Fuc(a1-2)Gal(b1-4)GlcNAc(b1-6)]GalNAc
How it was run: as §1

[13] = target: Gal(a1-3)Gal(b1-4)GlcNAc(b1-3)GalNAc
How it was run: as §1

[14] = target: Gal(a1-4)Gal(b1-4)GlcNAc(b1-3)Gal(b1-4)Glc
How it was run: as §1

[15] = target: Gal(b1-3)GlcNAc(b1-3)GalNAc
How it was run: as §1

[16] = target: Gal(b1-3)[Fuc(a1-4)]GlcNAc(b1-2)Man(a1-3)[Gal(b1-3)[Fuc(a1-4)]GlcNAc(b1-2)Man(a1-6)]Man(b1-4)GlcNAc(b1-4)[Fuc(a1-6)]GlcNAc
How it was run: as §1

[17] = target: Gal(b1-4)GlcNAc(b1-3)Gal(b1-4)GlcNAc(b1-3)Gal(b1-4)GlcNAc(b1-2)Man(a1-3)[Gal(b1-4)GlcNAc(b1-3)Gal(b1-4)GlcNAc(b1-3)Gal(b1-4)GlcNAc(b1-2)Man(a1-6)]Man(b1-4)GlcNAc(b1-4)[Fuc(a1-6)]GlcNAc
How it was run: as §1

[18] = target: Gal(b1-4)GlcNAc(b1-3)Gal(b1-4)GlcNAc(b1-6)[Gal(b1-3)]GalNAc
How it was run: as §1

Gal3S(b1-4)Glc6S = target: Gal3S(b1-4)Glc6S
How it was run: as §1

Gal3S(b1-4)GlcNAc6S = target: Gal3S(b1-4)GlcNAc6S
How it was run: as §1

Gal3S4S(b1-4)GlcNAc = target: Gal3S4S(b1-4)GlcNAc
How it was run: as §1

Gal3S6S(b1-4)GlcNAc = target: Gal3S6S(b1-4)GlcNAc
How it was run: as §1

Gal3S6S(b1-4)GlcNAc6S = target: Gal3S6S(b1-4)GlcNAc6S
How it was run: as §1

Gal4S6S(b1-4)GlcNAc = target: Gal4S6S(b1-4)GlcNAc
How it was run: as §1

Gal6S(b1-3)GlcNAc6S = target: Gal6S(b1-3)GlcNAc6S
How it was run: as §1

Gal6S(b1-4)GlcNAc6S = target: Gal6S(b1-4)GlcNAc6S
How it was run: as §1

[19] = target: GalNAc(a1-3)GalNAc(b1-3)Gal(a1-4)Gal(b1-4)Glc
How it was run: as §1

[20] = target: GalNAc(b1-3)Gal(a1-6)Gal(b1-4)Glc
How it was run: as §1

GalNAc(b1-4)GlcNAc = target: GalNAc(b1-4)GlcNAc
How it was run: as §1

[21] = target: Glc(a1-4)Glc(a1-4)Glc(a1-4)Glc
How it was run: as §1

[22] = target: GlcNAc(a1-6)Gal(b1-4)GlcNAc
How it was run: as §1

[23] = target: GlcNAc(b1-2)Gal(b1-3)GalNAc
How it was run: as §1

[24] = target: GlcNAc(b1-2)Man(a1-3)[GlcNAc(b1-4)][GlcNAc(b1-2)Man(a1-6)]Man(b1-4)GlcNAc(b1-4)[Fuc(a1-6)]GlcNAc
How it was run: as §1

[25] = target: GlcNAc(b1-3)Gal(b1-4)GlcNAc(b1-6)[GlcNAc(b1-3)Gal(b1-3)]GalNAc
How it was run: as §1

[26] = target: GlcNAc(b1-4)Gal(b1-4)GlcNAc
How it was run: as §1

[27] = target: GlcNAc(b1-4)GlcNAc(b1-4)GlcNAc(b1-4)GlcNAc(b1-4)GlcNAc
How it was run: as §1

[28] = target: GlcNAc6S(b1-3)Gal(b1-4)GlcNAc
How it was run: as §1

Kdn(a2-3)Gal(b1-4)Glc = target: Kdn(a2-3)Gal(b1-4)Glc
How it was run: as §1

[29] = target: Neu5Ac(a2-3)Gal(b1-4)GlcNAc(b1-2)Man(a1-3)[GlcNAc(b1-2)Man(b1-4)GlcNAc(b1-2)Man(a1-6)]Man(b1-4)GlcNAc(b1-4)GlcNAc
How it was run: as §1

[30] = target: Neu5Ac(a2-3)Gal(b1-4)GlcNAc(b1-3)Gal(b1-4)GlcNAc(b1-3)GalNAc
How it was run: as §1

[31] = target: Neu5Ac(a2-3)Gal(b1-4)GlcNAc(b1-6)GalNAc
How it was run: as §1

[32] = target: Neu5Ac(a2-3)Gal(b1-4)[Fuc(a1-3)]GlcNAc(b1-3)Gal
How it was run: as §1

[33] = target: Neu5Ac(a2-3)[Neu5Ac(a2-6)]GalNAc
How it was run: as §1

Neu5Ac(a2-6)Gal = target: Neu5Ac(a2-6)Gal
How it was run: as §1

[34] = target: Neu5Ac(a2-6)Gal(b1-4)GlcNAc(b1-2)Man(a1-6)[GlcNAc(b1-2)Man(a1-3)]Man(b1-4)GlcNAc(b1-4)GlcNAc
How it was run: as §1

[35] = target: Neu5Ac(a2-6)Gal(b1-4)GlcNAc(b1-2)Man(a1-6)[Man(a1-3)]Man(b1-4)GlcNAc(b1-4)GlcNAc
How it was run: as §1

[36] = target: Neu5Ac(a2-6)Gal(b1-4)GlcNAc(b1-3)Gal(b1-4)GlcNAc(b1-3)[Neu5Ac(a2-6)Gal(b1-4)GlcNAc(b1-3)Gal(b1-4)GlcNAc(b1-6)]GalNAc
How it was run: as §1

[37] = target: Neu5Ac(a2-6)Gal(b1-4)GlcNAc(b1-6)[Gal(b1-3)GlcNAc(b1-3)]Gal(b1-4)Glc
How it was run: as §1

[38] = target: Neu5Ac(a2-6)Gal(b1-4)GlcNAc(b1-6)[Gal(b1-3)]GalNAc
How it was run: as §1

[39] = target: Neu5Ac(a2-6)GlcNAc(b1-4)GlcNAc
How it was run: as §1

[40] = target: Neu5Ac(a2-8)Neu5Ac(a2-3)Gal(b1-4)Glc
How it was run: as §1

[41] = target: Neu5Gc(a2-3)Gal(b1-3)GlcNAc
How it was run: as §1

For KILRGVCKKIMRTFLRRISKDILTGKK [NK2 (Sus scrofa)], the “glycan array binding signal (z-score)” value [1] was 0.02, the “glycan array binding signal (z-score)” value [2] was -0.178 and the “glycan array binding signal (z-score)” value [3] was 2.03. For the same binder, the “glycan array binding signal (z-score)” value [4] was 2.24, the “glycan array binding signal (z-score)” value [5] was 0.527 and the “glycan array binding signal (z-score)” value [6] was 0.282. For the same binder, the “glycan array binding signal (z-score)” value [7] was -1.05, the “glycan array binding signal (z-score)” value [8] was -0.991 and the “glycan array binding signal (z-score)” value [9] was 0.36. For the same binder, the “glycan array binding signal (z-score)” value [10] was 1.58, the “glycan array binding signal (z-score)” value [11] was 0.101 and the “glycan array binding signal (z-score)” value [12] was -0.533. For the same binder, the “glycan array binding signal (z-score)” value [13] was 0.826, the “glycan array binding signal (z-score)” value [14] was 0.785 and the “glycan array binding signal (z-score)” value [15] was -0.33. The “glycan array binding signal (z-score)” value [16] was -0.004, the “glycan array binding signal (z-score)” value [17] was 0.462 and the “glycan array binding signal (z-score)” value [18] was 2.04. For the same binder, the “glycan array binding signal (z-score)” value (Gal3S(b1-4)Glc6S) was 1.67, the “glycan array binding signal (z-score)” value (Gal3S(b1-4)GlcNAc6S) was 4.29 and the “glycan array binding signal (z-score)” value (Gal3S4S(b1-4)GlcNAc) was 2.81. For the same binder, the “glycan array binding signal (z-score)” value (Gal3S6S(b1-4)GlcNAc) was 2.92, the “glycan array binding signal (z-score)” value (Gal3S6S(b1-4)GlcNAc6S) was 3.98 and the “glycan array binding signal (z-score)” value (Gal4S6S(b1-4)GlcNAc) was 2.26. The “glycan array binding signal (z-score)” value (Gal6S(b1-3)GlcNAc6S) was 3.16, the “glycan array binding signal (z-score)” value (Gal6S(b1-4)GlcNAc6S) was 2.85 and the “glycan array binding signal (z-score)” value [19] was -0.58. The “glycan array binding signal (z-score)” value [20] was -0.616, the “glycan array binding signal (z-score)” value (GalNAc(b1-4)GlcNAc) was -0.865 and the “glycan array binding signal (z-score)” value [21] was 0.05. For the same binder, the “glycan array binding signal (z-score)” value [22] was -1.07, the “glycan array binding signal (z-score)” value [23] was -0.471 and the “glycan array binding signal (z-score)” value [24] was -1.11. For the same binder, the “glycan array binding signal (z-score)” value [25] was 0.144, the “glycan array binding signal (z-score)” value [26] was 0.592 and the “glycan array binding signal (z-score)” value [27] was 0.06. The “glycan array binding signal (z-score)” value [28] was -0.015, the “glycan array binding signal (z-score)” value (Kdn(a2-3)Gal(b1-4)Glc) was 0.105 and the “glycan array binding signal (z-score)” value [29] was -0.411. The “glycan array binding signal (z-score)” value [30] was 2.37, the “glycan array binding signal (z-score)” value [31] was 1.14 and the “glycan array binding signal (z-score)” value [32] was -0.39. For the same binder, the “glycan array binding signal (z-score)” value [33] was 0.24, the “glycan array binding signal (z-score)” value (Neu5Ac(a2-6)Gal) was -0.071 and the “glycan array binding signal (z-score)” value [34] was 0.794. For the same binder, the “glycan array binding signal (z-score)” value [35] was -0.656, the “glycan array binding signal (z-score)” value [36] was 0.794 and the “glycan array binding signal (z-score)” value [37] was -0.41. The “glycan array binding signal (z-score)” value [38] was -1.1, the “glycan array binding signal (z-score)” value [39] was -0.816 and the “glycan array binding signal (z-score)” value [40] was -0.889. The “glycan array binding signal (z-score)” value [41] was -0.108.
